This note sets out measurements from PubChem BioAssay (EPA / NIEHS).

Values joined by “and” are separate entries in the source; they are usually repeats but may differ in a detail not shown here. Equal entries are not always repeated. Inconclusive results are not listed. Active and inactive are the calls of the source. The calls were made as follows, unless noted: active = hit-call score of the fitted dose curve at least 0.9, where 1 is the maximum; inactive = score below 0.9.

Read-out in assay [1]: Monokine induced gamma interferon (MIG), CXCL9 (gene 4283)
Put plainly: BSK_3C_MIG: BioMAP Diversity Plus: 3C Assay for Monokine induced gamma interferon (MIG) Biomarker Activity (AID 2283021). To be noted: primary human endothelial cells (HUVEC); actives raise or lower the signal. In short, it runs like this:
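ELISA-measured MIG in dosed HUVEC 3C cultures at 24 h, analysed by bidirectional fitting with DMSO defining baseline activity.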

A short description of assay [2]: BSK_3C_SRB: Viability Assessment in the BioMAP Diversity Plus: 3C Assay (AID 2283023).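 Also: cells read 24 h after compound dosing; fitted both ways against DMSO so a hit may be signal rise or drop.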 The following applies: primary human endothelial cells (HUVEC). The essentials:
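Overt cytotoxicity is gauged in parallel confluent HUVEC cultures by SRB total-protein staining at the time of biomarker measurement, 24 h after dosing. Gain or loss of signal is fitted versus DMSO.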

Read-out in assay [3]: Matrix Metallopeptidase 1 (MMP1), MMP1 (gene 4312)
Put plainly: BSK_BE3C_MMP1: BioMAP Diversity Plus: BE3C Assay for Matrix Metallopeptidase 1 (MMP1) Biomarker Activity (AID 2283024). The following applies: primary human bronchial epithelial cells; actives raise or lower the signal. The essentials: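 In this multiplexed primary-cell system, human bronchial epithelium received chemicals for 24 h before an ELISA for MMP1. Values reflect bidirectional fits normalised to the DMSO baseline.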

Assay [4] can be described thus: BSK_3C_Vis: BioMAP Diversity Plus: 3C Assay for Morphology Visualization (AID 2283025).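 Also: fitted both ways so gain or loss versus DMSO counts.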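 As to AC50: light microscopy image of cell morphology used as background control.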 The following applies: primary human endothelial cells (HUVEC). In short, it runs like this: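 Light-microscopy morphology readout, 24 h exposure, human primary umbilical vein endothelium; analysed relative to DMSO with bidirectional fitting.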
Read-out in assay [5]: Pselectin, SELP (gene 6403)
Put plainly: BSK_4H_Pselectin: BioMAP Diversity Plus: 4H Assay for Pselectin Biomarker Activity (AID 2283026). The following applies: primary human endothelial cells (HUVEC); actives raise or lower the signal. In short, it runs like this: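 Bidirectional fits against DMSO gave the endpoint. Cells: primary human umbilical vein endothelium, chemical-treated for 24 h before ELISA detection of P-selectin.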

The nature of assay [6]: BSK_4H_SRB: Viability Assessment in the BioMAP Diversity Plus: 4H Assay (AID 2283027).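 Also: cells exposed to compound for 24 h before staining.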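 As to AC50: curves fitted both ways versus DMSO so AC50 may be loss or gain.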 To be noted: primary human endothelial cells (HUVEC). The essentials: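 HUVEC, 24 h post-dose; 10% TCA fix, 0.1% SRB stain, A560 nm. Total protein = overt cytotoxicity, parallel to biomarker read. Bidirectional fit vs DMSO baseline.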
Assay [7] is described as follows: BSK_BE3C_SRB: Viability Assessment in the BioMAP Diversity Plus: BE3C Assay (AID 2283028). The following applies: primary human bronchial epithelial cells. In short, it runs like this:
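SRB total-protein staining (0.1%, after TCA fixation) of chemically dosed human bronchial epithelial primary cells at 24 h; DMSO serves as the negative control for bidirectional curve fitting.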

Read-out in assay [8]: Thrombomodulin, THBD (gene 7056)
Put plainly: BSK_3C_Thrombomodulin: BioMAP Diversity Plus: 3C Assay for Thrombomodulin Biomarker Activity (AID 2283029). To be noted: primary human endothelial cells (HUVEC); actives raise or lower the signal. In short, it runs like this:
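In a multiplexed primary-cell system, human umbilical vein endothelium received chemical and was assayed 24 h later for thrombomodulin by ELISA. Parallel cultures were SRB-stained (0.1% SRB after 10% TCA fixation, read at 560 nm) to flag cytotoxicity.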

Read-out in assay [9]: Urokinase-type plasminogen activator receptor (uPAR), PLAUR (gene 5329)
Put plainly: BSK_4H_uPAR: BioMAP Diversity Plus: 4H Assay for Urokinase-type plasminogen activator receptor (uPAR) Biomarker Activity (AID 2283030). The following applies: primary human endothelial cells (HUVEC); actives raise or lower the signal. In short, it runs like this: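 Endpoint derived via bidirectional curve fitting against DMSO baseline; readout was ELISA detection of uPAR on umbilical vein endothelial cells at 24 h post-treatment, with SRB-stained parallel cultures assessing cytotoxicity.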

Read-out in assay [10]: Vascular endothelial growth factor receptor 2 (Homo sapiens) (UniProt P35968)
Put plainly: BSK_4H_VEGFRII: BioMAP Diversity Plus: 4H Assay for Vascular endothelial growth factor receptor 2 (VEGFR2) Biomarker Activity (AID 2283031).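 As to AC50: cell-surface VEGFR2 protein level quantified by ELISA.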 The following applies: primary human endothelial cells (HUVEC); actives raise or lower the signal. The essentials: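 In this multiplexed HUVEC system, biomarker ELISA was performed after 24 h chemical exposure. Parallel SRB staining (TCA fixation, 560 nm) tracked cytotoxicity; DMSO served as baseline.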

Read-out in assay [11]: Human Leukocyte Antigen - DR isotype (HLADR), HLA-DRA (gene 3122)
Nature of the assay: BSK_BE3C_HLADR: BioMAP Diversity Plus: BE3C Assay for Human Leukocyte Antigen - DR isotype (HLADR) Biomarker Activity (AID 2283032). To be noted: primary human bronchial epithelial cells; actives raise or lower the signal. In short, it runs like this:
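BioMAP BE3C format: human bronchial epithelium, 24 h compound treatment, ELISA detection of HLA-DR, with bidirectional analysis relative to DMSO.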

Read-out in assay [12]: Vascular cell adhesion molecule 1 (VCAM1), VCAM1 (gene 7412)
Put plainly: BSK_4H_VCAM1: BioMAP Diversity Plus: 4H Assay for Vascular cell adhesion molecule 1 (VCAM1) Biomarker Activity (AID 2283033).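 As to outcome: cell-surface VCAM-1 protein measured by ELISA.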 To be noted: primary human endothelial cells (HUVEC); actives raise or lower the signal. The essentials: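 In this human endothelial (HUVEC) system, biomarker ELISA was run 24 h after compound addition, and total protein in parallel wells was assessed by SRB at 560 nm; DMSO served as negative control.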

Read-out in assay [13]: Interferon-gamma inducible Protein 10 (IP10), CXCL10 (gene 3627)
Put plainly: BSK_BE3C_IP10: BioMAP Diversity Plus: BE3C Assay for Interferon-gamma inducible Protein 10 (IP10) Biomarker Activity (AID 2283034). To be noted: primary human bronchial epithelial cells; actives raise or lower the signal. In short, it runs like this:
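BE3C cells (human bronchial epithelial, primary); 24 h exposure; ELISA for IP-10; DMSO-referenced bidirectional fit.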

Read-out in assay [14]: Monokine induced gamma interferon (MIG), CXCL9 (gene 4283)
Nature of the assay: BSK_BE3C_MIG: BioMAP Diversity Plus: BE3C Assay for Monokine induced gamma interferon (MIG) Biomarker Activity (AID 2283035).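 Also: MIG protein measured by ELISA in BE3C cultures after 24 h of dosing.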 The following applies: primary human bronchial epithelial cells; actives raise or lower the signal. In short, it runs like this: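 Dose cells (human primary bronchial epithelial), incubate 24 h, quantify MIG by ELISA, then fit concentration–response in both directions relative to DMSO control.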

Read-out in assay [15]: Transforming growth factor beta 1 (TGFb1), TGFB1 (gene 7040)
Nature of the assay: BSK_BE3C_TGFb1: BioMAP Diversity Plus: BE3C Assay for Transforming growth factor beta 1 (TGFb1) Biomarker Activity (AID 2283036;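 also: TGF-b1 protein level measured by ELISA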). The following applies: primary human bronchial epithelial cells; actives raise or lower the signal. In short, it runs like this:
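TGF-b1 measured via ELISA, 24 h after chemical dosing of human bronchial epithelial cells (BE3C). Overt cytotoxicity assessed in parallel by SRB (0.1%, TCA-fixed, 560 nm); analysis bidirectional relative to DMSO.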

Read-out in assay [16]: Plasminogen activator inhibitor-1 (PAI1), SERPINE1 (gene 5054)
Put plainly: BSK_BE3C_PAI1: BioMAP Diversity Plus: BE3C Assay for Plasminogen activator inhibitor-1 (PAI1) Biomarker Activity (AID 2283037). To be noted: primary human bronchial epithelial cells; actives raise or lower the signal. The essentials: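 In this multiplexed primary-cell system, bronchial epithelial cells receive test chemical and are sampled at 24 h. PAI-1 is read by ELISA, with DMSO serving as negative control for bidirectional fitting.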

Read-out in assay [17]: urokinase plasminogen activator (uPA), PLAU (gene 5328)
Put plainly: BSK_BE3C_uPA: BioMAP Diversity Plus: BE3C Assay for urokinase plasminogen activator (uPA) Biomarker Activity (AID 2283038).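 Also: uPA protein level quantified by ELISA in cell cultures; uPA read one day after compound addition.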 The following applies: primary human bronchial epithelial cells; actives raise or lower the signal. In short, it runs like this:
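Using confluent primary human lung bronchial epithelial cultures, we dosed chemicals, waited 24 h, then ran a uPA ELISA, fitting bidirectionally against DMSO.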

Read-out in assay [18]: Urokinase-type plasminogen activator receptor (uPAR), PLAUR (gene 5329)
Nature of the assay: BSK_BE3C_uPAR: BioMAP Diversity Plus: BE3C Assay for Urokinase-type plasminogen activator receptor (uPAR) Biomarker Activity (AID 2283039).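 Also: uPAR protein level measured by ELISA on the cells; cells exposed to compound for one day before measurement.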 The following applies: primary human bronchial epithelial cells; actives raise or lower the signal. The essentials: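 Chemically treated human bronchial epithelial cells (lung primary) are assayed for uPAR by ELISA after 24 h, with data fitted in both directions using DMSO as negative control.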

Read-out in assay [19]: Interleukin-6 (IL6), IL6 (gene 3569)
Nature of the assay: BSK_CASM3C_IL6: BioMAP Diversity Plus: CASM3C Assay for Interleukin-6 (IL6) Biomarker Activity for (AID 2283040). To be noted: primary human coronary artery smooth muscle cells; actives raise or lower the signal.

Assay [20] concerns the target human Vitamin D Receptor (VDR), VDR (gene 7421) (UniProt P11473). Put plainly: ATG_VDR_TRANS: Attagene TRANS-FACTORIAL HepG2 Assay for human Vitamin D Receptor (VDR) (AID 2283022; active = hit-call score of the fitted dose curve at least 0.9, where 1 is the maximum). In short, it runs like this: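 Multiplexed TRANS reporter in HepG2; 24 h treatment; reporter mRNA by RT-PCR plus capillary electrophoresis; upregulation scored relative to DMSO.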

Sequence of human Vitamin D Receptor (VDR), VDR (gene 7421) (P11473 whole entry, looked up): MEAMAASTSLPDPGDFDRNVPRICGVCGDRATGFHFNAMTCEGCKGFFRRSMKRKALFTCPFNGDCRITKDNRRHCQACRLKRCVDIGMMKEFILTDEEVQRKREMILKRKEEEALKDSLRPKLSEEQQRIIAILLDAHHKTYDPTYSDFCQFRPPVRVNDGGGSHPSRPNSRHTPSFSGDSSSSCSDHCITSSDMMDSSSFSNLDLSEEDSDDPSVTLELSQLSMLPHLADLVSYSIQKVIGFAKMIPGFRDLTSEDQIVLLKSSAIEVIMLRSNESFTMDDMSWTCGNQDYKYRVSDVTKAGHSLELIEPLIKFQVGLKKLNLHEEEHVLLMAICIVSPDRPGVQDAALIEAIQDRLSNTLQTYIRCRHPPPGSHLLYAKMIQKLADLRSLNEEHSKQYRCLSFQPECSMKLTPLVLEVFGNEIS

Take `O=[N+]([O-])c1cc(C(F)(F)F)ccc1Cl`: the outcome in [1], in assay [2], in [3], in [4], in [5] and in assay [6] was inactive. For the same molecule, the result in assay [7], in assay [8], in assay [9], in [10], in assay [11] and in assay [12] was inactive. Also, the outcome in [13], in assay [14], in assay [15], in assay [16], in assay [17] and in [18] was inactive. In addition, in assay [19], the result was inactive.

For `C[Si](O[Si](C)(C)C)O[Si](C)(C)C`, the result in [20] was inactive.

`Cc1cc(C2(c3cc(C)c(O)cc3C)OS(=O)(=O)c3ccccc32)c(C)cc1O`: the outcome in assay [1], in assay [2], in assay [3], in [5], in assay [6] and in assay [7] was inactive. Moreover, the result in assay [8], in assay [9], in [10], in [11], in [12] and in assay [13] was inactive. The result in assay [14], in assay [16], in [17], in [18] and in assay [19] was inactive.

In the case of `CCCCO`, in assay [20], the molecule was called inactive.

Turning to `CC(=O)[C@H]1CC[C@H]2[C@@H]3CC=C4C[C@@H](O)CC[C@]4(C)[C@H]3CC[C@]12C`, the outcome in assay [1], in [3], in assay [5], in [6], in assay [7] and in [8] was inactive. For the same molecule, the result in [9], in assay [10], in [11], in assay [12], in assay [13] and in [14] was inactive. Besides, the outcome in assay [16], in assay [17], in assay [18] and in [19] was inactive. Also, the concentration at half-maximal activity (AC50) in assay [2] is 11.1 µM (active) and 7.02 µM (active).

On to `CC1=CCC(O)(C(C)C)CC1` (stereo not given), for which, in [20], the molecule was classed as inactive.

With `CCCCCCCCC`, the outcome in assay [20] was inactive.

With `O=C(O)c1cn(-c2ccc(F)cc2)c2cc(N3CCNCC3)c(F)cc2c1=O`, the outcome in assay [1], in [2], in assay [3], in assay [4], in [5] and in assay [6] was inactive. Further, the result in assay [7], in assay [8], in assay [9], in assay [10], in [11] and in assay [12] was inactive. Moreover, the outcome in [13], in assay [14], in assay [15], in assay [16], in [17] and in assay [18] was inactive. The outcome in assay [19] was inactive.

Regarding `CC(C)(COC(=O)c1ccccc1)COC(=O)c1ccccc1`, the outcome in assay [1], in assay [3], in assay [7], in assay [8], in [9] and in assay [11] was inactive. Also, the result in assay [13], in [14], in [15], in assay [16], in assay [17] and in [18] was inactive. Further, the outcome in [19] was inactive. Further, the AC50 is 26.8 µM (active) in assay [2]; 38.9 µM (active) in assay [4]; 31.7 µM (active) in assay [5]; 23.2 µM (active) in assay [6]; 28.4 µM (active) in [10]; 20 µM (active) in assay [12].

Regarding `CN(C)c1ccc(O)c2c1C[C@H]1C[C@H]3[C@H](N(C)C)C(=O)C(C(N)=O)=C(O)[C@@]3(O)C(=O)C1=C2O`, in assay [20], the call was inactive.

As for `NCCNCCN`, the outcome in assay [1], in [2], in assay [3], in assay [5], in [6] and in assay [7] was inactive. In addition, the result in [8], in assay [9], in [10], in assay [11], in assay [12] and in assay [13] was inactive. In addition, the result in assay [14], in assay [16], in assay [17], in [18] and in [19] was inactive.

In the case of `O=Nc1ccc(Nc2ccccc2)cc1`, the result in [20] was inactive.

With `C=C(C)C(=O)Nc1ccc(Cl)c(Cl)c1`, the outcome in assay [20] was inactive.
